Only some compounds are listed: those with a hit (about 8% of all), similar ones and a draw of the others.
Lassa entry – blocks Lassa virus binding or cell entry | Lassa virus pseudotyped entry inhibition, cell-based qHTS | Potency, µM (top dose mostly 49.2 µM), for inactives: at the highest dose activity change, negative = inhibition, actives largely listed as inhibitors | 18,000 tested, 4.1% active
MARV entry inh – Marburg virus entry inhibition. Marburg virus pseudotype entry/binding inhibition, cell-based. 18,000 tested, 6.5% active. Potency, µM (top dose mostly 49.2 µM), for the others: top-dose activity change, negative = inhibition, most hits filed as inhibitors
An asterisk follows results filed as active; ? = inconclusive; . = no result shown; ! = not confirmed by another sample; [ ] = dose if it differs, or a comment. Calls come from the whole dose curve; tested in HEK293 cells. % is set by controls: 0 for no effect and ±100 for the full control effect; potency is the fitted concentration of half-maximal effect.

SMILES	Lassa entry	MARV entry inh
CC1CCC2(OC1)OC1CC3C4CC[C@@H]5CC(O)CC[C@@]5(C)C4CC(=O)[C@]3(C)C1C2C (some centres not stated)	6%	1%
CCCOc1ccc2nc(NC(=O)OC)sc2c1	3.2µM*	17%
COc1ccc(C(=O)NCCN2Cc3cc(C)ccc3OC(C)C2)c(OC)n1 (configuration not stated)	-4%	2µM*
C=CCOC(=O)N[C@H](c1cccc(OC)c1)[C@H](C)C=CCC(=O)OC	.	15%[8.59 µM]
C[C@@H]1O[C@H](O[C@@H]2CC[C@@]3(C=O)[C@H]4CC[C@@]5(C)[C@@H](C6=CC(=O)OC6)CC[C@@]5(O)[C@@H]4CC[C@]3(O)C2)C[C@H](O)[C@@H]1O	3.5µM*	3.5µM*
O=[N+]([O-])c1ccc(O)c2ncccc12	11µM*	16µM*
CCOc1ccc2c(-c3ccnc(Nc4cccc(C(F)(F)F)c4)n3)cnn2n1	.	8.9µM*
Fc1ccc([C@@H]2CCNC[C@H]2COc2ccc3c(c2)OCO3)cc1	?	5.6µM*
NC(=O)c1cccc(Nc2nccc(Nc3cccc4[nH]ncc34)n2)c1	-16%	?
COCOCCn1cc(CN2CCS(=O)(=O)N(Cc3ccc(-c4ccccc4)cc3)C(C)C2=O)nn1 (configuration not stated)	-7%	10%
CC(C)CCC[C@@H](C)[C@H]1CC(=O)C2=C3CC[C@H]4C[C@@H](O)CC[C@]4(C)[C@H]3CC[C@@]21C	-23%	25%
CC(=O)OC[C@H]1O[C@H](CC=NO[C@H](C)CN2CCCCc3nc(C)c(C)cc32)C=C[C@@H]1OC(C)=O	-17%[8.59 µM]	-21%[8.59 µM]
N#CC(C#N)=Cc1ccc([N+](=O)[O-])c(O)c1	?	16µM*!
COC(=O)C1(C(=O)OC)CC(CO)C(=O)[C@@H]1c1ccccc1 (some centres not stated)	3%[8.59 µM]	-8%[8.59 µM]
O=S1(=O)CC(N2CC=CC2)CN1Cc1cn(Cc2ccc(C(F)(F)F)cc2)nn1 (configuration not stated)	7%	18%
Oc1cc[c]([Hg][Cl])cc1	4.5µM*	3.5µM*
COC(=O)C1=C(C)N(Cc2ccco2)C(=O)NC1c1ccco1 (configuration not stated)	-26%[8.59 µM]	0%[8.59 µM]
CCc1cc2c(nc1CC)CCN(CCC(C)=NOC[C@@H](O)[C@H]1O[C@@H]3OC(C)(C)O[C@H]3[C@@H]1O)C2	6%[8.59 µM]	-6%[8.59 µM]
COc1cccc(O)c1O	?	13µM*
O=C1c2ccccc2C(=O)C1c1ccc(F)cc1	-11%	1%
COc1cc(O)c2c(c1)oc(=O)c1c3cc(O)c(O)cc3oc21	?	11µM*
CCCCCCCCCCCCCCCCCCNC(=O)OC1CCN(C(=O)OC[C@H](COC(=O)N(Cc2cccc[n+]2CC)C(=O)c2ccccc2OC)OC)CC1	13µM*	11µM*
CN(C)CC[C@@H](c1ccccc1)c1ccccn1	-13%[17.8 µM]	-2%[17.8 µM]
CCC(C)C(=O)OC1C[C@@]2(C)C(c3ccoc3)OC(=O)CC23OC2(C)OC34C(OC(=O)C(C)C)[C@]3(O)C(OC(=O)C5(C)OC5C)[C@]5(C)CC3(O)[C@](C)(C5CC(=O)OC)C14O2 (some centres not stated)	3%	14µM*
COC(=O)C1=C(C(=O)OC)[C@@H]2N(Cc3ccccc3)c3ccccc3[C@@]23C[C@@H](C(=O)OC)N(C(=O)Nc2ccc(C(F)(F)F)cc2)C3=N1	-20%[8.59 µM]	38%[8.59 µM]
SMILES	Lassa entry	MARV entry inh
O=C(O)CN(CCOCCOCCN(CC(=O)O)CC(=O)O)CC(=O)O	-3%	24%
C=C1C(=C/C=C2\CCC[C@]3(C)[C@@H]([C@H](C)CCCC(C)C)CC[C@@H]23)C[C@@H](O)C[C@@H]1O	16µM*	-15%
COC(=O)Nc1nc2ccc(Oc3ccc(NC(=O)Nc4cc(C(F)(F)F)ccc4F)cc3)cc2s1	6%	?
CCOC(=O)[C@@]1([C@@H](NC(=O)OC)c2ccco2)CCCC1=O	-4%[8.59 µM]	-9%[8.59 µM]
Cc1cc2c(c(=O)n1Cc1ccccc1)[C@H]1O[C@](CCCCN3C(=O)c4ccccc4C3=O)(Cc3cc(C#N)ccc31)O2	-3%[8.59 µM]	?
COC(=O)C1=C(C)N(CC#C[Si](C)(C)C)C(=O)N(C(C)=O)C1c1ccccc1 (configuration not stated)	-12%[8.59 µM]	-5%[8.59 µM]
COc1cccc([C@@H]2NC(=O)CC=C[C@H](C)[C@H](c3cccc(OC)c3)NC(=O)CC=C[C@H]2C)c1	5%[8.59 µM]	16%[8.59 µM]
Cc1ccc(-c2ccc(C(=O)NCc3ccc(Cl)cc3)o2)c2ccccc12	?	-9%
C=C(C)C(O)C=Cc1ccc(Br)cc1 (configuration not stated)	35%[8.59 µM]	?
Cc1ccccc1CN1[C@@H](CC(C)C)COc2c(Cl)cccc2S1(=O)=O	15%	-24%
CC[C@@H](C(=O)[C@@H](C)[C@@H](O)[C@H](C)CCc1ccc(C)c(O)c1C(=O)O)[C@H]1O[C@](CC)([C@H]2CC[C@](O)(CC)[C@H](C)O2)C[C@@H]1C	11µM*	-78%
CCN1C(=O)[C@H]2[C@H]3C(=CC[C@@H]2C1=O)C1(OCCCO1)[C@@H]1O[C@H]1[C@H]3O	8%[8.59 µM]	68%[8.59 µM]
CCC(=O)OC1(C)C(=O)C=C2C=C(/C=C/COC)OC=C2C1=O (configuration not stated)	0%	-14%
c1ccc([C@H]2CNCc3ccccc32)cc1	1%	-11%
C=C(C)C(=O)OC[C@H]1CN2[C@H](c3ccc(Br)cc3)[C@H](C)CC[C@H]2C(=O)O1	-6%[8.59 µM]	?
CNC(=O)c1cncc(C=Cc2c(C)cccc2C)c1	35%	?
O=C(NCC1Cc2cc(F)cc(-c3cnccn3)c2O1)c1cccc(-c2ccccc2F)c1 (configuration not stated)	?	-11%
Cc1ccc(C2(O)CCN(CCCC(=O)c3ccc(F)cc3)CC2)cc1	-18%	?
CC1OC(=O)C(C(C)C)NC(=O)C(C(C)C)OC(=O)C(C(C)C)NC(=O)C(C)OC(=O)C(C(C)C)NC(=O)C(C(C)C)OC(=O)C(C(C)C)NC(=O)C(C)OC(=O)C(C(C)C)NC(=O)C(C(C)C)OC(=O)C(C(C)C)NC1=O (configuration not stated)	0.13µM*	89µM*
CCOC(=O)CN1C(=O)NC(c2cccc(C(F)(F)F)c2)C(C(C)=O)=C1C (configuration not stated)	7%[8.59 µM]	31%[8.59 µM]
C=CCN1c2ccc(Br)cc2C(O)CS1(=O)=O (configuration not stated)	28%	?
Cc1cc(O)c2c(c1)C(=O)c1cccc(O)c1C2=O	1%	5%
N#Cc1cccc(Nc2ncc(-c3ccccc3)o2)c1	2%	19%
Cn1c(-c2nonc2N)nc2cnccc21	43%	?
Oc1cc(O)c2c(c1)OC(c1cc(O)c(O)c(O)c1)C(O)C2 (configuration not stated)	3%	?
CCCCCC(=O)N1C[C@@H](n2cc(COC(=O)c3ccccc3)nn2)[C@H](O)C[C@H]1c1ccccc1	15%	-15%
CN(C)CCC(c1ccc(Br)cc1)c1ccccn1 (configuration not stated)	-5%	10µM*
COC(=O)CC1OC1[C@H](C)[C@@H](OC)C(C)C (some centres not stated)	.	-15%[8.59 µM]

Screening results (PubChem BioAssay)
